Compounds without any hit were thinned out: in the full panel of roughly 83,000, 20% have a hit.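 Testing used 96-well plates and a 48-hour single-concentration exposure. Example: -40 means 40% of the starting cells died.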 A number with no mark means an inactive call. The source made the active and inactive calls.
tested on: SNB-75 CNS; assay: NCI-60 one-dose screen, 48 h (100 = growth as untreated, 0 = no growth, -100 = all killed); details: 10 µM unless noted
Experimental: Growth inhibition of the SNB-75 human tumor cell line is measured as a screen for anti-cancer activity. Cells are grown in 96 well plates and exposed to the test compound for 48 hours. Compounds are tested at a single concentration, which is 10^-5 M for most compounds. The reported endpoint is percent growth (GI% or GIPRCNT), where numbers from 0 - 100% represent growth inhibition, and numbers from -100% - 0 represent cell death. For example, a value of 40 represents 60% growth inhibition. A value of 0 means no net growth occurred over the course of the experiment. A value of -40 indicates 40% of cells at the beginning of the experiment died by the end of the experiment. A value of -100 means all cells are dead at the end of the experiment.
NCI-60 Human Tumor Cell Lines Screen was performed using the standard one-dose NCI protocol, which is described in more detail at https://dtp.cancer.gov/discovery_development/nci-60/default.htm.
Compounds with GIPRCNT values below 10 were considered active. Activity score was based on GIPRCNT using the following formula: […]
Score is 0 for GIPRCNT values of 100 or above, 50 for GIPRCNT values of 0, and 100 for GIPRCNT values of -100.

Structure (SMILES)	growth
Cc1cc(C)cc(Nc2ccc([N+](=O)[O-])c(NCCN3CCOCC3)n2)c1	31.3%
O=C(Nc1cccc(NC(=O)C2CCCCC2)c1)c1ccccn1	87%
CCCCCCCCCCCCCCCCCCOc1ccccc1CC(=O)NCC[N+]1(C)CCOCC1	46.9%
CC(=O)c1cc(-c2ccccc2N)n(-c2ccc3c(c2)OCO3)c1C	22.8%
CCOC(=O)C1=C(c2ccccc2)N=c2s/c(=C/c3ccc(Br)cc3)c(=O)n2C1c1ccc(O)cc1 (stereo not given)	68.7%
COc1cccc(C(=O)OCC(O)C(=O)NC23CC4CC(CC(C4)C2)C3)c1 (stereo not given)	95.2%
OC(c1ccccc1)(c1ccccc1)c1ccccc1-c1ccccc1	94.1%
CCN(CC)c1ccc(/C=C\c2cc(C)c3cc(C)ccc3n2)cc1	39.7%
Cc1cc(C(=O)Nc2cc(Nc3ncccc3-c3ncnc4nc[nH]c34)ccc2F)cc(C(F)(F)F)c1	59.4%
N=c1sc(Cc2cc(Cl)ccc2Cl)cn1CC(=O)c1ccccc1	5.16% (active)
O=C(Nc1ccccc1)c1sc(-c2ccccc2)cc1O	82.6%
CC1O[C@@H]2C[C@@](O)([C@H]1O)n1c3ccccc3c3c4c(c5c6ccccc6n2c5c31)C(=O)NC4=O (stereo not given in full)	44.8%
CCOC(=O)c1c2c(n3c1NCC3)-c1ccccc1C2=O	83.5%
C=CCN=C(N)SCCCCCCSC(N)=NCC=C	98.8%
CCCCCCCCn1ccc2cc(NC(=O)Cn3cc(CN4CCCCCC4)nn3)ccc21	87.5%
Clc1nn2c(Cn3cnc4c(NCc5ccccc5)ncnc43)nnc2c2ccccc12	37.1%
COc1ccc(/C(C)=C(\c2ccc(Cl)cc2)c2ccc(OCCN3CCCC3)cc2)cc1	91.4%
COc1cc(-c2nc3occn3c2-c2ccnc(NCCCNS(=O)(=O)c3ccccc3)n2)ccc1F	102%
O=C(CBr)CN1C(=O)c2ccccc2C1=O	93.5%
O=C(/C=C/c1cccc(Cl)c1)c1cccc(OCCCCOc2cccc(C(=O)/C=C/c3cccc(Cl)c3)c2)c1	77.8%

Structure (SMILES)	growth
COC(=O)/C(CCC=C(C)C)=C1\[C@@H](OC(C)=O)C[C@@]2(C)[C@H]1CC(=O)[C@H]1[C@@]3(C)CCC(N4CCCC4)[C@@H](C)[C@@H]3CC[C@@]12C (stereo not given in full)	99.2%
CN1CCN(c2ccc3c(c2)nc(NNC(=O)c2cnccn2)c2cccn23)CC1	66.7%
C/C(=N\Nc1nc(C)cs1)c1cc2ccccc2o1	119%
COc1ccc(C2CC(c3ccc(Nc4nc(Nc5ccc(F)cc5)nc(Nc5ccc(F)cc5)n4)cc3)=NN2C(C)=O)cc1 (stereo not given)	101%
N#CC(C#N)N=Nc1ccc(Cl)cc1Cl	89.3%
CCOC(=O)c1ccc2c(c1)c1c(C)c3ccncc3c(C)c1n2C	2.3% (active)
Brc1ccc(-c2cnc3nonc3n2)cc1	96%
CC/C(Cc1ccccc1)=C(\c1ccc(OCCN2CCCCCC2)cc1)c1ccc(OC(=O)NCc2ccccc2)cc1	66.4%
c1ccc2cc(Cn3c[n+](Cc4ccc5ccccc5c4)c4ccccc43)ccc2c1	-7.06% (active)
NC(=O)c1ccc(NC(=O)c2oc3ccccc3c2-c2cnn(-c3ccccc3)c2)cc1	-25.5% [50 µM] (active)
CCc1cccc(Sc2cc(C(=O)N3Cc4ccc(OCCN(C)C)cc4C3)ccc2O)c1	121%
Clc1ccc(-c2nc(-c3c[nH]c4ncccc34)cs2)cc1	-11.3% [100 µM] (active)
C[C@@H]1O[C@@H](O[C@@H]2C[C@H](c3ccc4c(c3O)C(=O)C3=C(C4=O)[C@@]4(O)C(=O)C[C@](C)(O)C[C@@]4(O)C=C3)O[C@H](C)[C@H]2O)C[C@H](O)[C@@H]1O	86.8%
COc1cccc(/C=C2\COc3ccc(O)cc3C2=O)c1	82.4%
CN(C)c1ccc(/C=C2/C=C(c3ccccc3)OC2=O)cc1	102%
Cc1cc(C)c(-c2c(O)c(Br)c(-c3c(C)cc(C)c(Br)c3C)c(O)c2Br)c(C)c1Br	33.4%
O=C(Nc1cccnc1Nc1ccc(Cl)cc1)c1cn(Cc2ccc(F)cc2)nn1	94.6%
C=C(CN1CC=CCC1)[C@@H]1CC[C@]2(CO)CC[C@]3(C)[C@H](CC[C@@H]4[C@@]5(C)CC[C@H](O)C(C)(C)[C@@H]5CC[C@]43C)[C@@H]12	108%
Cn1c(=O)c2c(c3ccccc31)OC(N)=C(C#N)C21C(=O)c2ccccc2C1=O	76.8%
Cc1ccc(-c2nc(C#N)c(S(=O)(=O)NCCO)o2)cc1	105%
